Experimental data reported in PubChem BioAssay AID488848 (Broad Institute, 2010).
Potency and affinity values are given separately. Calls of active or inactive are those of the source.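 Rule for the calls: active = compounds lowering caspase signal with half-maximal concentration at most ten times their top tested dose; inconclusive = flat curve with 30 to 70% inhibition, or poor fit; inactive = the rest.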

Test: caspase-3/7 inhibition in cytokine-treated INS-1E, dose response, beta-cell apoptosis inhibitor project, cell-based, caspase luminescence, dry powder (AID 488848)

Row | Structure (SMILES) | outcome
1 | COc1cccc(S(=O)(=O)N(C)C[C@@H]2Oc3c(NC(=O)Nc4cccc5ccccc45)cccc3C(=O)N([C@@H](C)CO)C[C@H]2C)c1 | inactive
2 | C[C@@H]1CN([C@@H](C)CO)C(=O)c2cccc(NC(=O)Nc3cccc4ccccc34)c2O[C@H]1CN(C)S(=O)(=O)c1ccc(Oc2ccccc2)cc1 | inactive
3 | COc1ccc(S(=O)(=O)N(C)C[C@@H]2Oc3c(NC(=O)Nc4cc(F)ccc4F)cccc3C(=O)N([C@@H](C)CO)C[C@H]2C)cc1 | inactive
4 | COc1ccc(S(=O)(=O)N(C)C[C@@H]2Oc3c(NC(=O)Nc4cccc5c4NSN5)cccc3C(=O)N([C@@H](C)CO)C[C@H]2C)cc1 | inactive
5 | Cc1ccc(S(=O)(=O)N(C)C[C@@H]2Oc3c(NC(=O)Nc4ccc(F)cc4)cccc3C(=O)N([C@H](C)CO)C[C@H]2C)cc1 | inactive
6 | C[C@@H]1CN([C@@H](C)CO)C(=O)c2cccc(NC(=O)Nc3cccc4ccccc34)c2O[C@H]1CN(C)S(=O)(=O)Cc1ccc(F)cc1 | inactive
7 | C[C@@H]1CN([C@@H](C)CO)C(=O)c2cccc(NC(=O)Nc3cccc4ccccc34)c2O[C@H]1CN(C)S(=O)(=O)c1ccc2c(c1)CCC(=O)N2 | inactive
8 | COc1ccc(S(=O)(=O)N(C)C[C@@H]2Oc3c(NC(=O)Nc4cc(F)cc5c4OCOC5)cccc3C(=O)N([C@@H](C)CO)C[C@H]2C)cc1 | inactive
9 | COc1ccc(S(=O)(=O)N(C)C[C@@H]2Oc3c(NC(=O)Nc4cccc(C(F)(F)F)c4)cccc3C(=O)N([C@@H](C)CO)C[C@H]2C)cc1 | inactive
10 | C[C@@H]1CN([C@@H](C)CO)C(=O)c2cccc(NC(=O)Nc3cccc4ccccc34)c2O[C@H]1CN(C)S(=O)(=O)c1ccc(-c2ccccc2)cc1 | inactive
11 | C[C@@H]1CN([C@@H](C)CO)C(=O)c2cccc(NC(=O)Nc3cccc4ccccc34)c2O[C@H]1CN(C)S(=O)(=O)c1ccc(F)cc1 | inactive
12 | COc1ccc(S(=O)(=O)N(C)C[C@@H]2Oc3c(NC(=O)Nc4ccc5c(c4)OCCO5)cccc3C(=O)N([C@@H](C)CO)C[C@H]2C)cc1 | inactive
13 | COc1ccc(S(=O)(=O)N(C)C[C@@H]2Oc3c(NC(=O)Nc4cccc5ccccc45)cccc3C(=O)N([C@@H](C)CO)C[C@H]2C)cc1Cl | inactive
14 | C[C@@H]1CN([C@@H](C)CO)C(=O)c2cccc(NC(=O)Nc3cccc4ccccc34)c2O[C@H]1CN(C)S(=O)(=O)c1cccc(F)c1 | inactive
15 | COc1ccc(S(=O)(=O)N(C)C[C@@H]2Oc3ccc(NC(=O)Nc4cccc5ccccc45)cc3C(=O)N([C@@H](C)CO)C[C@H]2C)cc1 | inactive
16 | C[C@@H]1CN([C@@H](C)CO)C(=O)c2cccc(NC(=O)Nc3cccc4ccccc34)c2O[C@H]1CN(C)S(=O)(=O)c1ccccc1F | inactive
